According to PubChem BioAssay AID1159580 (chemical genetic matrix, 2015):
Hit rate of the full screen: of about 5,500 compounds, about 2,000 (36%) were called active. Roughly 18% stayed inconclusive and do not appear here. This is one part of the list. Unmarked numbers belong to inactive results. No stated cut-off is given here; in the data, active means normalized growth mostly below about 0.91 (no sharp cut-off); inconclusive means no clear call, values can overlap the other calls; inactive means mostly above about 0.92.

Test: chemical genetic growth profiling, strain panel (AID 1159580);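 further: tested at 20 µM; growth read once vehicle control cultures reached saturation at 30 °C; 1 = growth at the plate median or of vehicle wells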
Settings: S. cerevisiae deletion strains, growth OD

Nc1ccccc1C(=O)N/N=C\c1cc(Cl)cc(Cl)c1O
normalized growth (locus YAR019C, strain CDC15, stronger effect = lower value): 0.968
normalized growth (locus YBL105C, strain PKC1, stronger effect = lower value): 0.958
normalized growth (locus YBR135W, strain CKS1, stronger effect = lower value): 0.97
normalized growth (locus YBR136W, strain MEC1, stronger effect = lower value): 0.962
normalized growth (locus YBR160W, strain CDC28, stronger effect = lower value): 0.968
normalized growth (locus YDL017W, strain CDC7, stronger effect = lower value): 0.963
normalized growth (locus YDL028C, strain MPS1, stronger effect = lower value): 0.964
normalized growth (locus YDL101C, strain DUN1, stronger effect = lower value): 0.97
normalized growth (locus YDL108W, strain KIN28, stronger effect = lower value): 0.965
normalized growth (locus YDL132W, strain cdc53, stronger effect = lower value): 0.954
normalized growth (locus YDL214C, strain PRR2, stronger effect = lower value): 0.758
normalized growth (locus YDR052C, strain DBF4, stronger effect = lower value): 0.959
normalized growth (locus YDR054C, strain cdc34, stronger effect = lower value): 0.955
normalized growth (locus YDR226W, strain ADK1, stronger effect = lower value): 0.957
normalized growth (locus YDR477W, strain SNF1, stronger effect = lower value): 0.694
normalized growth (locus YER123W, strain YCK3, stronger effect = lower value): 0.435 (active)
normalized growth (locus YER133W, strain GLC7, stronger effect = lower value): 0.76
normalized growth (locus YFL009W, strain cdc4, stronger effect = lower value): 0.949
normalized growth (locus YFL029C, strain CAK1, stronger effect = lower value): 0.966
normalized growth (locus YFR003C, strain YPI1, stronger effect = lower value): 0.962
normalized growth (locus YFR019W, strain FAB1, stronger effect = lower value): 0.838
normalized growth (locus YFR028C, strain CDC14, stronger effect = lower value): 0.948
normalized growth (locus YGR040W, strain KSS1, stronger effect = lower value): 0.777
normalized growth (locus YGR052W, strain FMP48, stronger effect = lower value): 0.325 (active)
normalized growth (locus YGR092W, strain DBF2, stronger effect = lower value): 0.13 (active)
normalized growth (locus YHR030C, strain SLT2, stronger effect = lower value): 0.657 (active)
normalized growth (locus YHR079C, strain IRE1, stronger effect = lower value): 0.485 (active)
normalized growth (locus YHR082C, strain KSP1, stronger effect = lower value): 0.682
normalized growth (locus YHR205W, strain SCH9, stronger effect = lower value): 0.564 (active)
normalized growth (locus YIL147C, strain SLN1, stronger effect = lower value): 0.963
normalized growth (locus YJL095W, strain BCK1, stronger effect = lower value): 0.425 (active)
normalized growth (locus YJL128C, strain PBS2, stronger effect = lower value): 0.972
normalized growth (locus YJL157C, strain FAR1, stronger effect = lower value): 0.685 (active)
normalized growth (locus YJR016C, strain ILV3, stronger effect = lower value): 0.976
normalized growth (locus YJR066W, strain TOR1 (second series), stronger effect = lower value): 0.404 (active)
normalized growth (locus YJR066W, strain TOR1, stronger effect = lower value): 0.546
normalized growth (locus YKL048C, strain ELM1, stronger effect = lower value): 0.579 (active)
normalized growth (locus YKL067W, strain YNK1, stronger effect = lower value): 0.649 (active)
normalized growth (locus YKL101W, strain HSL1, stronger effect = lower value): 0.301 (active)
normalized growth (locus YKL193C, strain SDS22, stronger effect = lower value): 0.967
normalized growth (locus YKL203C, strain TOR2, stronger effect = lower value): 0.65 (active)
normalized growth (locus YLR113W, strain HOG1, stronger effect = lower value): 0.434 (active)
normalized growth (locus YLR133W, strain CKI1, stronger effect = lower value): 0.586 (active)
normalized growth (locus YLR403W, strain SFP1, stronger effect = lower value): 0.669
normalized growth (locus YML070W, strain DAK1, stronger effect = lower value): 0.494 (active)
normalized growth (locus YMR001C, strain CDC5, stronger effect = lower value): 0.956
normalized growth (locus YMR205C, strain PFK2 (second series), stronger effect = lower value): 0.527 (active)
normalized growth (locus YMR277W, strain FCP1, stronger effect = lower value): 0.958
normalized growth (locus YNL006W, strain LST8, stronger effect = lower value): 0.967
normalized growth (locus YNL020C, strain ARK1, stronger effect = lower value): 0.516 (active)
normalized growth (locus YNL161W, strain CBK1, stronger effect = lower value): 0.967
normalized growth (locus YNL183C, strain NPR1, stronger effect = lower value): 0.43 (active)
normalized growth (locus YNL207W, strain RIO2, stronger effect = lower value): 0.948
normalized growth (locus YNL222W, strain SSU72, stronger effect = lower value): 0.967
normalized growth (locus YNL307C, strain MCK1 (second series), stronger effect = lower value): 0.27 (active)
normalized growth (locus YOL078W, strain AVO1, stronger effect = lower value): 0.969
normalized growth (locus YOL136C, strain PFK27, stronger effect = lower value): 0.588 (active)
normalized growth (locus YOR061W, strain CKA2, stronger effect = lower value): 0.491 (active)
normalized growth (locus YOR119C, strain RIO1, stronger effect = lower value): 0.696 (active)
normalized growth (locus YOR231W, strain MKK1, stronger effect = lower value): 0.393 (active)
normalized growth (locus YOR329C, strain SCD5, stronger effect = lower value): 0.97
normalized growth (locus YPL031C, strain PHO85, stronger effect = lower value): 0.688
normalized growth (locus YPL153C, strain RAD53, stronger effect = lower value): 0.583 (active)
normalized growth (locus YPL204W, strain HRR25, stronger effect = lower value): 0.655 (active)
normalized growth (locus YPL209C, strain IPL1, stronger effect = lower value): 0.969
normalized growth (locus YPL256C, strain CLN2, stronger effect = lower value): 0.456 (active)
normalized growth (locus YPR025C, strain CCL1, stronger effect = lower value): 0.967
normalized growth (locus YPR106W, strain ISR1, stronger effect = lower value): 0.96
normalized growth (locus YPR111W, strain DBF20, stronger effect = lower value): 0.946
normalized growth (strain NNK1, stronger effect = lower value): 0.939
normalized growth (strain TSCII, stronger effect = lower value): 0.962
